Source: PubChem BioAssay (Tox21)
Inconclusive results are not listed. Values without a mark were called inactive. Calls of active or inactive are those of the source. The call rests on the fitted dose curve; in most records, active means well fitted cell-killing curve with a large enough effect in the repeat runs; inconclusive means weak or mixed curves; inactive means flat fitted curve, though single readings scatter.

Test: qHTS RealTime-Glo MT Cell Viability Assay in HepG2 cells - 24 hour (AID 1224867); further: nearly all actives have a fitted effect of over 50% in size
Conditions: RealTime-Glo luminescence; series mostly up to 76.8 µM; activity change, negative = cytotoxicity: at the top concentration
Text: U.S. Tox21 Program National Center for Advancing Translational Sciences [NCATS] NIH Chemical Genomics Center [NCGC] U.S. Environmental Protection Agency [EPA] National Institutes of Environmental Health Sciences [NIEHS] National Toxicology Program [NTP] U.S. Food and Drug Administration [FDA] Tox21 Assay Overview: Measure of cell viability is critical in the cell-base assay. Analysis of cell viability is necessary for the characterization of cell responses to cytotoxic drugs and environmental stress. A RealTime-Glo MT Cell Viability Assay to monitor cell viability in real time of continues cell culture during 40 hours of compound treatment was used to screen Tox21 10K library compounds in HepG2 cells. The RealTime-Glo MT Cell Viability Assay is a nonlytic, homogeneous, bioluminescent method to measure cell viability in real time using a simple, plate-based method. The assay involves adding NanoLuc luciferase and a cell-permeant prosubstrate to cells in culture. Viable cells reduce the proprietary prosubstrate to generate a substrate for NanoLuc luciferase. This substrate diffuses from cells into the surrounding culture medium, where it is rapidly used by the NanoLuc Enzyme to produce a luminescent signal. The signal correlates with the number of viable cells, making the assay well suited for cytotoxicity studies.
Tox21 Assay Protocol Summary: The mixture of HepG2 cell suspension and reagents were dispensed at 600cells/6 ul/well in 1536-well tissue culture treated black solid bottom plates using a Multidrop dispenser. After the assay plates were incubated at a 37 C/5% CO2 incubator for 5 hours, 23 nL of compounds dissolved in DMSO, positive and negative controls was transferred to the assay plate by a pintool work station. The plates were incubated at 37 C for 40 hours. The luminescence intensity were measured at 0h, 8h, 16h, 24h, 32h and 40h time points using ViewLux plate reader during compound treatment.
On the % scale 0 is the no-effect control and ±100 the full control effect; potency means the concentration at half of the fitted maximal effect.

Row | SMILES | activity change, negative = cytotoxicity | Potency
1 | Oc1cccc(Nc2ccccc2)c1 | -4.21% | –
2 | C/C=C\C/C=C/CCCCCCCCOC(C)=O | -11.6% | –
3 | C[C@@H]1CN(CCCn2c3ccccc3c3ccccc32)C[C@H](C)N1 | – | 23.9 µM (active)
4 | CC1CC(C)C(=O)C1=O (stereo not given) | 0.231% | –
5 | O=C(Nc1cccc2c(=O)cc(-c3nn[nH]n3)oc12)c1ccc(OCCCCc2ccccc2)cc1 | -1.15% [at 35.3 µM] | –
6 | CN1CCCN=C1COC(=O)C(O)(c1ccccc1)C1CCCCC1 (stereo not given) | 1.11% [at 35.3 µM] | –
7 | CCOC(=O)c1ccc(I)cc1 | 5.24% | –
8 | O=C1Cc2cc(Cl)ccc2N1 | 2.03% [at 35.3 µM] | –
9 | CCOC(=O)[C@H](CCc1ccccc1)N[C@@H](C)C(=O)N(CC(=O)O)C1Cc2ccccc2C1 | -0.25% [at 35.3 µM] | –
10 | Nc1nc2ccc([N+](=O)[O-])cc2s1 | 6.31% | –
11 | CCOC(=O)c1ccc(OCCN2C[C@H](O)[C@@H](O)[C@H](O)[C@H]2CO)cc1 | 3.47% [at 35.3 µM] | –
12 | CCn1cc(C(=O)O)c(=O)c2cc(F)c(N3CCNCC3)cc21 | 0.12% [at 35.3 µM] | –
13 | C=C/C(C)=C/C/C=C(\C)CCC=C(C)C | -3.66% | –
14 | Oc1ccc(Cl)c2cccnc12 | -12% [at 35.3 µM] | –
15 | O=C1Cc2ccccc2N1c1c(Cl)cccc1Cl | -16.5% | –
16 | CC(C)C(O)(c1ccc(OC(F)(F)F)cc1)c1cncnc1 (stereo not given) | -9.92% | –
17 | CCC=CC#N | 1.02% | –
18 | CC1=C(Br)C(=O)C(Br)=C/C1=C(/c1ccccc1S(=O)(=O)O)c1cc(Br)c(O)c(Br)c1C | -7.35% [at 35.3 µM] | –
19 | CC(C)C[C@H](NC(=O)[C@H](CCc1ccccc1)NC(=O)CN1CCOCC1)C(=O)N[C@@H](Cc1ccccc1)C(=O)N[C@@H](CC(C)C)C(=O)[C@@]1(C)CO1 | – | 0.0674 µM (active)
20 | COc1cc(N)c(Cl)cc1C(=O)NC1CCN(CCCOc2ccc(F)cc2)CC1OC (stereo not given) | -19.1% [at 35.3 µM] | –

Row | SMILES | activity change, negative = cytotoxicity | Potency
21 | CCCCCCCC/C=C\CCCCCCCCO | -0.146% | –
22 | O=[N+]([O-])c1ccc(Nc2ccc(Nc3ccccc3)c(S(=O)(=O)O)c2)c([N+](=O)[O-])c1 | -0.662% | –
23 | C1COC1 | -0.765% | –
24 | O=C1C(=O)c2ccccc2C(O)=C1C1CCC(c2ccc(Cl)cc2)CC1 (stereo not given) | -0.588% [at 35.3 µM] | –
25 | CC(C)C=O | 0.0226% | –
26 | C(=C\c1ccccc1)/c1ccccc1 | 3.56% | –
27 | O=C(OC(=O)c1ccccc1)c1ccccc1 | 1.5% | –
28 | CC(C)Nc1cccnc1N1CCN(C(=O)c2cc3cc(NS(C)(=O)=O)ccc3[nH]2)CC1 | -1.74% [at 35.3 µM] | –
29 | CCC(=O)C1CC(C(C)C)CC=C1C (stereo not given) | 1.52% | –
30 | O=C(O)CCC(=O)C(=O)O | 0.62% | –
31 | CC1CC(OC(=O)C(O)c2ccccc2)CC(C)(C)N1C (stereo not given) | 3.1% [at 35.3 µM] | –
32 | O=C(O)CCc1nc(-c2ccccc2)c(-c2ccccc2)o1 | 2.25% [at 35.3 µM] | –
33 | C[C@H]1c2cccc(O)c2C(O)=C2C(=O)[C@]3(O)C(O)=C(C(N)=O)C(=O)[C@@H](N(C)C)[C@@H]3[C@@H](O)[C@@H]21 | 1.7% [at 35.3 µM] | –
34 | C=C1c2cccc(O)c2C(O)=C2C(=O)[C@]3(O)C(O)=C(C(N)=O)C(=O)[C@@H](N(C)C)[C@@H]3[C@@H](O)[C@H]12 | -0.648% [at 35.3 µM] | –
35 | CC(=O)[C@H]1[C@H](C#N)C[C@H]2[C@@H]3CC=C4C[C@@H](O)CC[C@]4(C)[C@H]3CC[C@@]21C | -9.32% [at 35.3 µM] | –
36 | CCC1NC(=O)c2cc(S(N)(=O)=O)c(Cl)cc2N1 (stereo not given) | 1.06% [at 35.3 µM] | –
37 | CCCCCCNC(=O)n1cc(F)c(=O)[nH]c1=O | 1.85% [at 35.3 µM] | –
38 | CCCCCCC(C)(C)C(=O)O | 0.679% | –
39 | N#CCCN(CCO)CCO | 4.76% | –
40 | O=[N+]([O-])c1ccc(O/N=C/c2cc(Br)c(O)c(Br)c2)c([N+](=O)[O-])c1 | -25% | –
